Source: PubChem BioAssay (EPA / NIEHS)
Records with an inconclusive call do not appear. Calls of active or inactive are those of the source. The calls were made as follows, unless noted: active = hit-call score of the fitted dose curve at least 0.9, where 1 is the maximum; inactive = score below 0.9.

Tests used:
[1] = target: Myc proto-oncogene protein (Homo sapiens) (UniProt P01106); experiment: ATG_Myc_CIS: Attagene CIS-FACTORIAL HepG2 Assay for human Myelocytomatosis (Myc) Proto-Oncogene Transcription Factor (AID 2282990); details: HepG2, Attagene cis-reporter transcription factor activity; actives raise or lower the signal
In short: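 Multiplexed cis-reporter transcription in HepG2 cells after 24 h chemical treatment. Reporter mRNA measured by RT-PCR and capillary electrophoresis fluorescence; activity fitted bidirectionally against DMSO control.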

[2] = ATG_NF_kB_CIS: Attagene CIS-FACTORIAL HepG2 Assay for human Nuclear Factor Kappa B (NF-kB) (AID 2282991); details: HepG2 Attagene cis-factorial NF-kB reporter mRNA; actives raise or lower the signal
In short: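 HepG2 cells transiently transfected with multiplexed cis-element reporter units measuring endogenous transcription factor activity; reporter mRNA read 24 h after dosing by RT-PCR, fluorescent labelling, HpaI digestion and capillary electrophoresis. Bidirectional fit against DMSO baseline.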

[3] = ATG_NRF2_ARE_CIS: Attagene CIS-FACTORIAL HepG2 Assay for human Nuclear Factor Erythroid 2 Related Factor 2 (NFR2) response to Antioxidant Response Elements (ARE) (AID 2282992); details: HepG2 Attagene ARE/NRF2 reporter, transcription factor activity; actives raise or lower the signal
In short: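 Fluorescence intensity of reporter-specific cDNA fragments, separated by capillary electrophoresis, reflects mRNA induction in transfected HepG2 cells at 24 h. Activity is fitted bidirectionally, DMSO serving as baseline.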

[4] = ATG_Oct_MLP_CIS: Attagene CIS-FACTORIAL HepG2 Assay for human Octamer-Binding Transcription Factor (Oct) (AID 2282993); details: HepG2 Attagene cis-factorial Oct reporter, mRNA; actives raise or lower the signal
In short: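 HepG2, transient MRTU transfection, cis promoter elements; 24 h dosing; RT-PCR/CE fluorescence read-out of reporter mRNA; fit both directions vs DMSO.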

[5] = target: human Peroxisome Proliferator-activated Receptor alpha (PPARa), PPARA (gene 5465) (UniProt Q07869); experiment: ATG_PPARa_TRANS: Attagene TRANS-FACTORIAL HepG2 Assay for human Peroxisome Proliferator-activated Receptor alpha (PPARa) (AID 2283001; active = hit-call score of the fitted dose curve at least 0.9, where 1 is the maximum;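 as to AC50: potency for gain of reporter signal over DMSO so agonist or activator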)
In short: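 Cells (HepG2) are transfected with multiple reporter transcription units, exposed to chemical for 24 h, then total RNA is reverse-transcribed and amplified. Labelled products are quantified by capillary electrophoresis; induction is referenced to DMSO.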

[6] = target: human Peroxisome Proliferator-activated Receptor delta (PPARd), PPARD (gene 5467) (UniProt Q03181); experiment: ATG_PPARd_TRANS: Attagene TRANS-FACTORIAL HepG2 Assay for human Peroxisome Proliferator-activated Receptor delta (PPARd) (AID 2283002; active = hit-call score of the fitted dose curve at least 0.9, where 1 is the maximum)
In short: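 Multiplexed trans-activation format: HepG2 liver cells expressing exogenous NR-Gal4 chimeras and GAL4-UAS reporters were exposed for 24 h. Reporter mRNA was detected by RT-PCR with capillary electrophoresis fluorescence; activity fitted as gain of signal relative to DMSO.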

[7] = target: Retinoic acid receptor alpha (Homo sapiens) (UniProt P10276); experiment: ATG_RARa_TRANS: Attagene TRANS-FACTORIAL HepG2 Assay for human Retinoic Acid Receptor alpha (RARa) (AID 2283005; active = hit-call score of the fitted dose curve at least 0.9, where 1 is the maximum)
In short: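 HepG2 cells transiently transfected with multiple reporter units expressing chimeric RARα-GAL4 fusion, with GAL4-UAS-driven reporters. After 24 h compound exposure, reporter mRNA induction quantified by RT-PCR and capillary electrophoresis with fluorescent labeling; gain-of-signal fitted relative to DMSO control.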

[8] = target: Peroxisome proliferator-activated receptor gamma (Homo sapiens) (UniProt P37231); experiment: ATG_PPARg_TRANS: Attagene TRANS-FACTORIAL HepG2 Assay for human Peroxisome Proliferator-activated Receptor-gamma (PPARg) (AID 2283007; active = hit-call score of the fitted dose curve at least 0.9, where 1 is the maximum)
In short: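 HepG2 cells transiently transfected with multiplexed GAL4-UAS reporter units and exogenous chimeric NR-Gal4 proteins; reporter mRNA quantified after 24 h compound exposure by RT-PCR, fluorescent labelling, HpaI digestion and capillary electrophoresis; gain-of-signal fitted versus DMSO baseline.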

[9] = target: Nuclear receptor subfamily 1 group I member 2 (Homo sapiens) (UniProt O75469); experiment: ATG_PXR_TRANS: Attagene TRANS-FACTORIAL HepG2 Assay for human Pregnane X Receptor (PXR) (AID 2283008; active = hit-call score of the fitted dose curve at least 0.9, where 1 is the maximum)
In short: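 Transient HepG2 transfectants carrying multiplexed reporter transcription units; PXR activity read through a Gal4 chimera. 24 h exposure. RT-PCR/CE fluorescence; upward curve fit referenced to DMSO.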

[10] = target: human Retinoic Acid Receptor gamma (RARg), RARG (gene 5916) (UniProt P13631); experiment: ATG_RARg_TRANS: Attagene TRANS-FACTORIAL HepG2 Assay for human Retinoic Acid Receptor gamma (RARg) (AID 2283009; active = hit-call score of the fitted dose curve at least 0.9, where 1 is the maximum)
In short: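 TRANS format measured activity of exogenous NR-GAL4 fusion (RARg) in transfected HepG2 liver cells after 24 h dosing. Induced reporter RNA was detected by RT-PCR/capillary electrophoresis fluorescence, analysed in the positive direction against DMSO.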

[11] = target: human RAR-related Orphan Receptor beta (RORb), RORB (gene 6096) (UniProt Q92753); experiment: ATG_RORb_TRANS: Attagene TRANS-FACTORIAL HepG2 Assay for human RAR-related Orphan Receptor beta (RORb) (AID 2283010; active = hit-call score of the fitted dose curve at least 0.9, where 1 is the maximum)
In short: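 Transfect HepG2 with multiple GAL4-UAS reporter transcription units; dose chemicals for 24 h; isolate RNA, reverse-transcribe and PCR-amplify reporter sequences; label, digest and resolve fragments by capillary electrophoresis; fit increases relative to DMSO.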

[12] = target: Cellular tumor antigen p53 (Homo sapiens) (UniProt P04637); experiment: ATG_p53_CIS: Attagene CIS-FACTORIAL HepG2 Assay for human p53 Transcription Factor (AID 2282994); details: HepG2 p53 cis-element reporter, Attagene mRNA; actives raise or lower the signal
In short: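 Transiently transfected HepG2 (multiple cis reporter transcription units); exposure 24 h; reporter RNA via RT-PCR, 6-FAM extension, 2 h HpaI digest at 37 C, CE detection; DMSO baseline.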

[13] = target: human RAR-related Orphan Receptor gamma (RORg), RORC (gene 6097) (UniProt P51449); experiment: ATG_RORg_TRANS: Attagene TRANS-FACTORIAL HepG2 Assay for human RAR-related Orphan Receptor gamma (RORg) (AID 2283011; active = hit-call score of the fitted dose curve at least 0.9, where 1 is the maximum)
In short: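 Activity is scored as increase in GAL4-UAS reporter mRNA over DMSO, detected by fluorescent RT-PCR and capillary electrophoresis in HepG2 cells transiently expressing a RORg-Gal4 chimera, 24 h after dosing.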

[14] = BSK_3C_TissueFactor: BioMAP Diversity Plus: 3C Assay for Tissue Factor Biomarker Activity (AID 2282997); details: BioMAP 3C HUVEC, tissue factor biomarker readout; actives raise or lower the signal
In short: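 Cells used were primary human umbilical vein endothelial cells. They were dosed with chemical, and after 24 h Tissue Factor was quantified by ELISA. Curves were fitted bidirectionally with DMSO as baseline.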

[15] = BSK_3C_uPAR: BioMAP Diversity Plus: 3C Assay for Urokinase-type plasminogen activator receptor (uPAR) Biomarker Activity (AID 2282998); details: BioMAP 3C HUVEC, uPAR biomarker ELISA; actives raise or lower the signal
In short: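 A multiplexed primary-cell system built on human umbilical vein endothelium was used, with chemical present for 24 h before reading. Cell-surface uPAR was detected by ELISA; signal change in either direction counted against DMSO.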

[16] = BSK_3C_VCAM1: BioMAP Diversity Plus: 3C Assay for Vascular cell adhesion molecule 1 (VCAM1) Biomarker Activity (AID 2282999); details: BioMAP 3C HUVEC, VCAM1 ELISA, cytokine-stimulated; actives raise or lower the signal
In short: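 Vascular primary endothelium (human umbilical vein) was exposed to chemicals and assayed 24 h later. VCAM-1 levels came from ELISA, with DMSO serving as baseline for bidirectional fitting.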

[17] = BSK_4H_Eotaxin3: BioMAP Diversity Plus: 4H Assay for Eotaxin 3 Biomarker Activity (AID 2283000); details: primary human endothelial cells (HUVEC); actives raise or lower the signal
In short: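 Endothelial primary cells (human umbilical vein) exposed to compound for 24 h. ELISA detection of Eotaxin-3.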

[18] = read-out: Intercellular Adhesion Molecule 1 (ICAM1), ICAM1 (gene 3383); experiment: BSK_3C_ICAM1: BioMAP Diversity Plus: 3C Assay for Intercellular Adhesion Molecule 1 (ICAM1) Biomarker Activity (AID 2283003); details: primary human endothelial cells (HUVEC); actives raise or lower the signal
In short: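 Chemicals are dosed onto primary human umbilical vein endothelium (3C system). After 24 h, ICAM-1 is measured by ELISA, and responses are fitted bidirectionally relative to DMSO.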

[19] = BSK_3C_Proliferation: Cell Proliferation Assessment in the BioMAP Diversity Plus: 3C Assay (AID 2283006); details: primary human endothelial cells (HUVEC);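 as to AC50: potency may reflect either rise or fall in cell number versus DMSO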
In short: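 Cells (human umbilical vein endothelial, sub-confluent) receive test chemical; after 48 h they are fixed in 10% trichloroacetic acid, stained with 0.1% SRB and read at 560 nm. Activity is referenced to DMSO, fitting increases and decreases.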

[20] = target: human Retinoic Acid Receptor beta (RARb), RARB (gene 5915) (UniProt P10826); experiment: ATG_RARb_TRANS: Attagene TRANS-FACTORIAL HepG2 Assay for human Retinoic Acid Receptor beta (AID 2283004; active = hit-call score of the fitted dose curve at least 0.9, where 1 is the maximum)
In short: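 HepG2, transient MRTU transfection, NR–Gal4 chimera, 24 h treatment; RT-PCR plus CE fluorescence detection of reporter mRNA; gain of signal vs DMSO.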

Measured: AC50

Chain of Peroxisome proliferator-activated receptor gamma (Homo sapiens) (P37231 whole entry, looked up, the tested form may be a part): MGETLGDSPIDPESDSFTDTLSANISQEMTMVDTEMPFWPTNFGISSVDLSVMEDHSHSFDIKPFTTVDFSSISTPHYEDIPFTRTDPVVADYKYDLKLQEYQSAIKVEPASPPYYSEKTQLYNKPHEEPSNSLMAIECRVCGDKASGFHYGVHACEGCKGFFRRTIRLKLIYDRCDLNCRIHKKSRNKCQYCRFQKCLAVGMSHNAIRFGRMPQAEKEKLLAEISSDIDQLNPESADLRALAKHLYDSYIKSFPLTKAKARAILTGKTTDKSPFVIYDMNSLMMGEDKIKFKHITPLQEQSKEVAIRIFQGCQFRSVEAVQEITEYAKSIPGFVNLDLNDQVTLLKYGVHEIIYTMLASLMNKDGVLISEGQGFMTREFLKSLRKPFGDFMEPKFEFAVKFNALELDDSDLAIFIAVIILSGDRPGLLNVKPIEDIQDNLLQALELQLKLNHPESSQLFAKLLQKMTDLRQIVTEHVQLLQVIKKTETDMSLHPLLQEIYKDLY
Chain of human Peroxisome Proliferator-activated Receptor delta (PPARd), PPARD (gene 5467) (Q03181 whole entry, looked up, the tested form may be a part): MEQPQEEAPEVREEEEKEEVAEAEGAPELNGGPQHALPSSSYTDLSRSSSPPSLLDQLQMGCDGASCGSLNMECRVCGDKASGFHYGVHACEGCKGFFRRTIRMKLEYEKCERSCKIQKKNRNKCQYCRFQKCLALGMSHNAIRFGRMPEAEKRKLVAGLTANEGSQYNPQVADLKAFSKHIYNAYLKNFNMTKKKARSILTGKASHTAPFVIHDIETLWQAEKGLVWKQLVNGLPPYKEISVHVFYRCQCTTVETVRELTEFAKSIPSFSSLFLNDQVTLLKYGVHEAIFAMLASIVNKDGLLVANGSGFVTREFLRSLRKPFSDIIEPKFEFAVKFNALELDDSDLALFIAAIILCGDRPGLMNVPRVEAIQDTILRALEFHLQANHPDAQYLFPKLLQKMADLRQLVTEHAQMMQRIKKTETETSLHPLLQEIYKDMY
Chain of Myc proto-oncogene protein (Homo sapiens) (P01106 whole entry, looked up): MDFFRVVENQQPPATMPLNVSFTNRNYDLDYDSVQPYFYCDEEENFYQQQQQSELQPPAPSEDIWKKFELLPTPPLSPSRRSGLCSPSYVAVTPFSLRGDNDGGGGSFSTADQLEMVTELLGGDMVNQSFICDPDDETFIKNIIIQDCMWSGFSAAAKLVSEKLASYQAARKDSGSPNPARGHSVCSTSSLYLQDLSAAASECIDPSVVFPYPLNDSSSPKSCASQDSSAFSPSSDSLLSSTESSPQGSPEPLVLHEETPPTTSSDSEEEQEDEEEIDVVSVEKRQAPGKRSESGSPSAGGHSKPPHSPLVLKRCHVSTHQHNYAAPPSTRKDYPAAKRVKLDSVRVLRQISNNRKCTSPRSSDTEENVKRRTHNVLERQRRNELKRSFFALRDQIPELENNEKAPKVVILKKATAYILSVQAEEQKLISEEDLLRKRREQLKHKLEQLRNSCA
Chain of human Retinoic Acid Receptor beta (RARb), RARB (gene 5915) (P10826 whole entry, looked up, the tested form may be a part): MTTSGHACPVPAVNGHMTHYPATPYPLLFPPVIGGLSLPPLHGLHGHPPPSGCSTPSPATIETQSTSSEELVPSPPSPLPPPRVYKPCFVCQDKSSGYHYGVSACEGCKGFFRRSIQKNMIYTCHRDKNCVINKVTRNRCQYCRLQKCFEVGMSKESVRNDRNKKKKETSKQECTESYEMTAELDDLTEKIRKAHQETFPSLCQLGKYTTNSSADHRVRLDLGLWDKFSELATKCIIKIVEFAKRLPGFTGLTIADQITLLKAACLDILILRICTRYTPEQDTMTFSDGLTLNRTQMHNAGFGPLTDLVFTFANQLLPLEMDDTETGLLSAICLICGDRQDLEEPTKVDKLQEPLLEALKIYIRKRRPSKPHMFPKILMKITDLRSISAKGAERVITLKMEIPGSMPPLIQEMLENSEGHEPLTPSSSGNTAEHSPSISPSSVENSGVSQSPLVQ
Chain of Nuclear receptor subfamily 1 group I member 2 (Homo sapiens) (O75469 whole entry, looked up, the tested form may be a part): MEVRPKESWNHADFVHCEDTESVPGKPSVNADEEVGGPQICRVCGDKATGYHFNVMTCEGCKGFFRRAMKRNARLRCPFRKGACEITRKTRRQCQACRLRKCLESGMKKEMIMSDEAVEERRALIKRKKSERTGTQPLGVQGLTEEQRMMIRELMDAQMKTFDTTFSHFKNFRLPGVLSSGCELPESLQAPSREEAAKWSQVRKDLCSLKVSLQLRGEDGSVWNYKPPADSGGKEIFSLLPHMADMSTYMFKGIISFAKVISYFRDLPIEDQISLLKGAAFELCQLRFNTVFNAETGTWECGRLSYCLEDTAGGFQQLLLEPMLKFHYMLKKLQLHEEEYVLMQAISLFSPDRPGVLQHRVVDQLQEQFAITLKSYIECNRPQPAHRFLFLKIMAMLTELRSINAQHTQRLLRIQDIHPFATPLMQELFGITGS
Chain of human RAR-related Orphan Receptor beta (RORb), RORB (gene 6096) (Q92753 whole entry, looked up, the tested form may be a part): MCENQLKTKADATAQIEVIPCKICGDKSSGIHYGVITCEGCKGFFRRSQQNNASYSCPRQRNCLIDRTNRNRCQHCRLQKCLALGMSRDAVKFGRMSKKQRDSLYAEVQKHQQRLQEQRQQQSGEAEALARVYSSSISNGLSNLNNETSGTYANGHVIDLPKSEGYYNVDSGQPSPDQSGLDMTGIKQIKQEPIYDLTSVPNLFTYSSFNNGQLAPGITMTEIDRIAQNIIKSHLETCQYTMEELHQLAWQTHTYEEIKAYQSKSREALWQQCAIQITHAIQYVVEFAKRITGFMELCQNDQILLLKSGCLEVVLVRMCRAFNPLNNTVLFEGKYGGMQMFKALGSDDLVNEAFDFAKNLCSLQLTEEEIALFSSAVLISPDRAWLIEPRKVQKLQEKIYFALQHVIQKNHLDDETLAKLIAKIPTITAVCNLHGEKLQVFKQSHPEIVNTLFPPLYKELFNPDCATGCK
Chain of human Retinoic Acid Receptor gamma (RARg), RARG (gene 5916) (P13631 whole entry, looked up, the tested form may be a part): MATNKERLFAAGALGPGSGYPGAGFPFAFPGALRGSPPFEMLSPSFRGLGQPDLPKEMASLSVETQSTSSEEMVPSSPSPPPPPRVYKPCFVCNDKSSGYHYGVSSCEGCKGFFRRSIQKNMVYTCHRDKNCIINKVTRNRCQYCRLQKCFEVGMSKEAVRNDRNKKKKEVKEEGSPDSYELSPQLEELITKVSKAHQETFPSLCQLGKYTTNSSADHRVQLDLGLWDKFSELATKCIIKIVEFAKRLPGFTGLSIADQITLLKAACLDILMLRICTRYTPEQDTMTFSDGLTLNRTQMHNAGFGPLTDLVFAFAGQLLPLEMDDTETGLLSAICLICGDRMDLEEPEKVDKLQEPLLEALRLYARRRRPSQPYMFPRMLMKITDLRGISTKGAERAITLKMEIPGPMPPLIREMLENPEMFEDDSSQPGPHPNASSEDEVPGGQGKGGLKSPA
Chain of human RAR-related Orphan Receptor gamma (RORg), RORC (gene 6097) (P51449 whole entry, looked up, the tested form may be a part): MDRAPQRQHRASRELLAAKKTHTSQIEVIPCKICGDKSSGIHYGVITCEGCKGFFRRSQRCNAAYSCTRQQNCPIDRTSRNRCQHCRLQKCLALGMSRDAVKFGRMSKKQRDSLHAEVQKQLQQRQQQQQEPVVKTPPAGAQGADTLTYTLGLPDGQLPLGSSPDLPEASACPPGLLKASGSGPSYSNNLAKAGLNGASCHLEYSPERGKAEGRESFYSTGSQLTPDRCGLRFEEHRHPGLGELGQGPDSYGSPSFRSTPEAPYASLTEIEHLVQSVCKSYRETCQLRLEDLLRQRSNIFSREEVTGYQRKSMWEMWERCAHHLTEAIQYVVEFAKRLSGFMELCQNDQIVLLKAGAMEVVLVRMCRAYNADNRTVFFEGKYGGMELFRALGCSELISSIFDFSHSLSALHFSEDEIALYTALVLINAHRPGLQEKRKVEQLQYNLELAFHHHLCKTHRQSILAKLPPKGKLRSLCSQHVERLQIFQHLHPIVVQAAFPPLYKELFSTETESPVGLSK
Chain of Retinoic acid receptor alpha (Homo sapiens) (P10276 whole entry, looked up, the tested form may be a part): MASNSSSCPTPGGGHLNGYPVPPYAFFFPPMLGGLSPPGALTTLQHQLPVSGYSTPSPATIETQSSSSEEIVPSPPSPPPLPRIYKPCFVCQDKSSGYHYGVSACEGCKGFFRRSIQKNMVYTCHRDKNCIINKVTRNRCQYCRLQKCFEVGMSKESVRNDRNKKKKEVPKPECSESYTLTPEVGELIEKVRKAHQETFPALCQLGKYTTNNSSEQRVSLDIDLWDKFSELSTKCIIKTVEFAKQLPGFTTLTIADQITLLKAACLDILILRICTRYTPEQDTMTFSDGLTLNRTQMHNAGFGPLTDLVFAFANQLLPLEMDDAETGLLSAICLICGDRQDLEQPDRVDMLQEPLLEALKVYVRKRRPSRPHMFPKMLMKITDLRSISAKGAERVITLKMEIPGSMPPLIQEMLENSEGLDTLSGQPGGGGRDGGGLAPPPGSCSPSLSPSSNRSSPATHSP
Chain of Cellular tumor antigen p53 (Homo sapiens) (P04637 whole entry, looked up): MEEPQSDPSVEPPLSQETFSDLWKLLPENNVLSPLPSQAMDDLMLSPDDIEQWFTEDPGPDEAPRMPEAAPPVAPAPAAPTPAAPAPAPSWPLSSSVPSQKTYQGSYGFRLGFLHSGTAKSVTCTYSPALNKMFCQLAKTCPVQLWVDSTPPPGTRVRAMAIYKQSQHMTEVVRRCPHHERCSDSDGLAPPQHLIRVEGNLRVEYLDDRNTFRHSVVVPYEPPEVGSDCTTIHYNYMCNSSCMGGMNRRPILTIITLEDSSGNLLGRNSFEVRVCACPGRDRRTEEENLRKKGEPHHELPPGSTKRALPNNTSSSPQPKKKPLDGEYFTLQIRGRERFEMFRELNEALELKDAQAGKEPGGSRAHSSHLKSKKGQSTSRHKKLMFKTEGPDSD

C[C@H]1O[C@@H](O[C@H]2[C@@H](O)C[C@H](O[C@H]3[C@@H](O)C[C@H](O[C@H]4CC[C@@]5(C)[C@H](CC[C@@H]6[C@@H]5C[C@@H](O)[C@]5(C)[C@@H](C7=CC(=O)OC7)CC[C@]65O)C4)O[C@@H]3C)O[C@@H]2C)C[C@H](O)[C@@H]1O
inactive: [1] | [5] | [6] | [7] | [8] | [9] | [10] | [11]
active: [2] 0.348 µM | [3] 0.613 µM | [4] 0.133 µM

Nc1c(S(=O)(=O)O)cc(Br)c2c1C(=O)c1ccccc1C2=O
inactive: [1] | [2] | [4] | [5]
active: [3] 73.8 µM | [8] 27.5 µM | [9] 40.2 µM

C1CCCCC1
inactive: [1] | [2] | [3] | [4] | [12] | [9] | [11] | [13]

C=C(C)[C@H]1CC=C(C)C(=O)C1
inactive: [1] | [2] | [3] | [4] | [14] | [15] | [16] | [17] | [5] | [18] | [19] | [9]
active: [8] 68.7 µM

OCCOCCN1CCN(C2=Nc3ccccc3Sc3ccccc32)CC1
inactive: [1] | [2] | [4] | [10]
active: [3] 176 µM | [12] 75.8 µM | [9] 5.77 µM

COc1ccc(COC(C)=O)cc1
inactive: [1] | [2] | [3] | [4] | [5] | [6]

COc1ccc(CCO)cc1
inactive: [1] | [2] | [3] | [4] | [5] | [20] | [8] | [10]

CCCSc1ccc2nc(NC(=O)OC)[nH]c2c1
inactive: [1] | [2] | [3] | [4] | [5] | [6] | [9]

CC(=O)c1ccccn1
inactive: [1] | [2] | [3] | [4] | [12] | [13]

NCc1ccco1
inactive: [1] | [2] | [3] | [4] | [5] | [6] | [9] | [10] | [11] | [13]

CC1(C)C(=O)N(Cl)C(=O)N1Br
inactive: [1] | [2] | [3] | [4] | [5] | [20] | [7] | [8]

CC(C)=CCCC(C)CC(=O)O (stereo not drawn)
inactive: [1] | [2] | [3] | [4] | [5] | [6] | [8] | [9] | [13]

CC(C)(C)OC(=O)c1ccc(O)cc1
inactive: [1] | [2] | [6] | [9]
active: [3] 35 µM | [4] 100 µM | [8] 39.4 µM

CSc1c(Cl)c(Cl)c(Cl)c(Cl)c1Cl
inactive: [2] | [12] | [20] | [10]
active: [1] 167 µM | [3] 48.4 µM | [8] 6.23 µM | [9] 8.95 µM

CSCCC=O
inactive: [1] | [2] | [3] | [12] | [14] | [15] | [16] | [17] | [18] | [19]
active: [8] 56.3 µM | [9] 10.6 µM

CCNCCO
inactive: [1] | [2] | [3] | [4] | [20] | [8]

COc1ccc(CCN2CCC(Nc3nc4ccccc4n3Cc3ccc(F)cc3)CC2)cc1
inactive: [1] | [2] | [12] | [14] | [16] | [18] | [20] | [7] | [9] | [10] | [11]
active: [3] 1.99 µM | [15] 5 µM | [17] 5 µM | [19] 6.51 µM

CCCCSCCCC
inactive: [1] | [2] | [3] | [4] | [6] | [8] | [9]

C[C@H]1C[C@@H](O)CC(C)(C)C1
inactive: [1] | [2] | [3] | [4] | [20] | [7] | [8] | [9] | [10]

Cc1c(C2(c3cc(Br)c(O)c(Br)c3C)OS(=O)(=O)c3ccccc32)cc(Br)c(O)c1Br
active: [3] 52.5 µM | [9] 13 µM
inactive: [1] | [2] | [12] | [6] | [8] | [10] | [13]

CN(C)CCOc1ccc(/C(=C(/CCCl)c2ccccc2)c2ccccc2)cc1
active: [3] 2.47 µM
inactive: [1] | [2] | [12] | [9] | [10]

CC(C)=CCCC(C)CCOC=O (stereo not drawn)
inactive: [1] | [2] | [3] | [12] | [8] | [9]

CC(C)(C)CC(C)(C)c1ccc(OCCOCC[N+](C)(C)Cc2ccccc2)cc1
inactive: [1] | [2] | [6] | [20] | [8]
active: [3] 6.71 µM | [14] 7.26 µM | [15] 5 µM | [16] 7.65 µM | [17] 7.69 µM | [5] 14.4 µM | [18] 8.87 µM | [19] 7.08 µM
